Measurements as given in PubChem BioAssay (NCATS).
Inconclusive results are not listed. Unmarked numbers belong to inactive results. Calls come from the whole dose curve; as a rule, active = well fitted cell-killing curve with a large enough effect; inconclusive = small, poorly fitted or top-dose-only effect, or effect the other way; inactive = flat fitted curve, though single readings scatter.

tested on: Tov112D; experiment: Primary qHTS to identify gynecologic anti-cancer compounds using libraries of approved drugs and bioactive compounds (AID 1345084); settings: Gynecologic cancer cell panel viability, ATPlite luminescence, 48 h; series mostly up to 57.5 µM; activity change, negative = cytotoxicity: at the top concentration; note: nearly all actives have a fitted effect of over 55% in size
Method in brief: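 Cytotoxicity screen measuring ATP content by luciferase luminescence. Each compound is applied at five concentrations for 48 h at 37 C with 5% CO2.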
% is set by controls: 0 for no effect and ±100 for the full control effect.

Point of comparison: `CC1CC(=O)C2C(O)(C1)CC(O)C13OC1c1c(O)cccc1C(=O)C23O` (stereo unspecified), “activity change, negative = cytotoxicity” value 1.32% [at 38.5 µM]. Against it:
- CC(C)(O)c1ccc2c(c1)C(=O)C[C@H]1[C@](C)(C(=O)O)CCC[C@]21C — higher, 7.15% [at 38.5 µM]
- CC1CC2OCC3(O)CCC(O)C(C14CC(c1ccoc1)OC4=O)C23CO (stereo unspecified) — higher, 4.35% [at 38.5 µM]
- COC1OC(O)C2(CCC3(O2)C(C)CC2OC(=O)C4(C)CCCC3(C)C24)C1O (stereo unspecified) — lower, -2.08% [at 38.5 µM]
- CO[C@H]1c2cc(C(C)C)c(O)c(O)c2[C@@]23CCCC(C)(C)C2[C@@H]1OC3=O (stereo partly specified) — lower, -0.0554% [at 38.5 µM]

Point of comparison: `CCN(CCN(C)C)C(=O)CNCc1cc(C(N)=O)ccn1`, “activity change, negative = cytotoxicity” value 23.2%. Against it:
- CN1CCCC1Cc1c[nH]c2ccc(CCS(=O)(=O)c3ccccc3)cc12 (stereo unspecified) — lower, 2.58%
- CC(C)N(CCCNC(=O)Nc1ccc(C(C)(C)C)cc1)C[C@H]1O[C@@H](n2ccc3c(N)ncnc32)[C@H](O)[C@@H]1O — lower, 7.49%
- CCN=C1N[C@@H]2[C@@H](O)[C@H](O)[C@@H](CO)O[C@@H]2S1 — lower, 12.9%
- CC1CC(O)/C=C/C(O)/C=C\C(=O)O1 (stereo unspecified) — lower, -3.49%

Point of comparison: `C/C=C1/[C@H](O[C@@H]2O[C@H](CO)[C@@H](O)[C@H](O)[C@H]2O)OC=C(C(=O)OC)[C@H]1CC(=O)OCCc1ccc(OC(=O)C[C@@H]2C(C(=O)OC)=CO[C@@H](O[C@@H]3O[C@H](CO)[C@@H](O)[C@H](O)[C@H]3O)/C2=C/C)cc1`, activity change, negative = cytotoxicity 11.9% [at 11.6 µM]. Against it:
- CC1OC(OC2C(OC3C(O[C@H]4CC[C@@]5(C)C(CC[C@]6(C)C5C(=O)CC5=C7CC(C)(C)CC(O)[C@]7(C)CC[C@]56C)C4(C)C)OC(C(=O)O)C(O)C3O)OCC(O)C2O)C(O)C(O)C1O (stereo partly specified) — lower, 3.63% [at 11.6 µM]

Point of comparison: `CC(C)[C@@H](C(=O)O)N1Cc2c(cc(O)c3c2O[C@]2(C3)[C@H](C)CCC3C(C)(C)[C@H](O)[C@H](O)C[C@@]32C)C1=O` (stereo partly specified), “activity change, negative = cytotoxicity” value -1.94% [at 25.3 µM]. Against it:
- CC(C)=CCC[C@](C)(O[C@@H]1O[C@H](CO[C@@H]2OC[C@H](O)[C@H](O)[C@H]2O)[C@@H](O)[C@H](O)[C@H]1O)[C@H]1CC[C@]2(C)[C@@H]1[C@H](O)C[C@@H]1[C@@]3(C)CC[C@H](O[C@@H]4O[C@H](CO)[C@@H](O)[C@H](O)[C@H]4O[C@@H]4O[C@H](CO)[C@@H](O)[C@H](O)[C@H]4O)C(C)(C)[C@@H]3CC[C@]12C — higher, 7.16% [at 25.3 µM]
- COC(=O)C1(O)C(OC(C)=O)CCC2C3(CC(c4ccoc4)OC3=O)C(C)=CCC21C(=O)OC (stereo unspecified) — higher, 18% [at 25.3 µM]
- CC1(C)CC[C@]2(C(=O)O)CC[C@]3(C)C(=CCC4[C@@]5(C)CC[C@H](O)C(C)(C)C5CC[C@]43C)C2C1 (stereo partly specified) — higher, 2.59% [at 25.3 µM]
